Source: PubChem BioAssay

The molecules below were run on Human papillomavirus type 1a E7 protein (residues 1-88) (assay: HPV1a E7 small-molecule binders, primary screen, biochemical, small-molecule microarray, residues 1-88, 635 nm (AID 1129)). Settings: small-molecule microarray binding, fluorescence 635 nm; higher = more signal.
Molecule `CCCCN1CC=CC23O[C@@H]4C=CCOC(=O)[C@@H]4[C@H]2C(=O)N(CCO)[C@@H]3C1=O` (some centres undefined) has a composite z-score of -0.629. In the case of `C=CC[C@@]12N=C(c3ccc(OCCCO)cc3)O[C@@H]1c1ccccc1N(Cc1ccccc1)C2=O`, the composite z-score is reported as 1.17. With `COCCOC(=O)N1C(=O)[C@@]2(c3cc(C#CCC(C(=O)OC)C(=O)OC)ccc31)[C@H](C(N)=O)[C@H]1C(=O)O[C@H](c3ccccc3)[C@H](c3ccccc3)N1[C@@H]2c1ccc(OCCO)cc1` the composite z-score was 1.22. `CCOC(=O)C1=C(C(=O)OCC)N(S(=O)(=O)CC[Si](C)(C)C)[C@H](c2ccccc2)CC1` showed a composite z-score of 1.17. `COC(=O)C1=CC(CCCO)=CC(c2ccc(CN3CCCC3)cc2)N(Cc2sc3ccccc3c2Cl)C=C1C(=O)OC` (centres undefined) gave a composite z-score of 1.23. For `C=CCNC(=O)[C@@H]1[C@H]2C(=O)O[C@H](c3ccccc3)[C@H](c3ccccc3)N2[C@H](c2ccc(O)cc2)[C@@]12C(=O)Nc1ccc(C#CC3(O)CCCCCC3)cc12`, the composite z-score was 0.596. Work on `NC(=O)NCC#Cc1ccc2c(c1)[C@]1(C(=O)N2)[C@H](C(=O)Nc2nc3ccccc3s2)[C@H]2C(=O)O[C@H](c3ccccc3)[C@H](c3ccccc3)N2[C@@H]1c1ccc(OCCO)cc1` yielded a composite z-score of 0.094. For `COCCOC(=O)N1C(=O)[C@@]2(c3cc(C#CC4(O)CCCCCC4)ccc31)[C@H](c1ccccc1OCCO)N1[C@H](c3ccccc3)[C@H](c3ccccc3)OC(=O)[C@H]1[C@@H]2C(=O)N1CCCCCCC1`, the composite z-score was 1.23. With `COCCOC(=O)N1C(=O)[C@@]2(c3cc(C#CCCO)ccc31)[C@H](C(=O)N1CCc3cc(OC)c(OC)cc3C1)[C@H]1C(=O)O[C@H](c3ccccc3)[C@H](c3ccccc3)N1[C@@H]2c1ccccc1OCCO` the composite z-score was 1.19.
